An excerpt weighted towards active compounds, which were near 4% of everything screened.
ERAP1 inh: inhibitors of human ERAP1 aminopeptidase | Q9NZ08 | recombinant ERAP1, Leu-AMC fluorescence, 60 min | inhibition, % at 10.7 µM | 340,000 compounds, 0.15% hits | AID 652197;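 active = mean replicate inhibition of at least 30%, or all replicates individually reaching that 30% level; inactive = mean below 30% and not every replicate reaching it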;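 also: 0% = neutral control wells and 100% = L-leucinethiol positive control wells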
FGF22 binding-1: FGF22 (human) thermal shift binding. Q9HCT0. recombinant FGF22 thermal shift, SYPRO orange fluorescence; percent of sucrose octasulfate shift, DMSO zero. activity (Tm shift, normalised), % at 9.99 µM. 340,000 compounds, 1.5% hits. AID 651658;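 active = mean Tm shift, scaled 0 neutral to 100 positive control, at about 1.3% or above, every replicate too, limit read from the data; inconclusive = no clear call, values can overlap the other calls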
Target sequence (Q9HCT0 whole entry, looked up): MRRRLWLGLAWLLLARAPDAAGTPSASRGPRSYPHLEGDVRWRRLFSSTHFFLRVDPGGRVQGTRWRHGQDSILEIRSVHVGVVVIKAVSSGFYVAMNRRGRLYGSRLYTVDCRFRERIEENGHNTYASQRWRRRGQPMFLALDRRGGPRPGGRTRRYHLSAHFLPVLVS
DENV2 CPE rescue: inhibitors of DENV2 cytopathic effect; 350,000 compounds, 1.7% hits; AID 651640; CPE inhibition, % at 9.99 µM; DENV2-infected cells, cytopathic effect rescue, plate reader; in the data active = CPE inhibition above about 20%, passing the limit was not always enough; inconclusive = no clear call, values can overlap the other calls; tested in BHK-21 cells;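 also: 0% = median of neutral control wells and 100% = median of positive control wells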
RAD52 anneal inh: RAD52 (human) annealing inhibition; recombinant RAD52 DNA annealing, FRET fluorescence; inhibition, % at 18.7 µM; P43351; 360,000 compounds, 0.46% hits; AID 651710;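 active = every replicate showing at least 50% inhibition; inconclusive = mean inhibition at least 50% but not in every replicate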
Target sequence (P43351 whole entry, looked up): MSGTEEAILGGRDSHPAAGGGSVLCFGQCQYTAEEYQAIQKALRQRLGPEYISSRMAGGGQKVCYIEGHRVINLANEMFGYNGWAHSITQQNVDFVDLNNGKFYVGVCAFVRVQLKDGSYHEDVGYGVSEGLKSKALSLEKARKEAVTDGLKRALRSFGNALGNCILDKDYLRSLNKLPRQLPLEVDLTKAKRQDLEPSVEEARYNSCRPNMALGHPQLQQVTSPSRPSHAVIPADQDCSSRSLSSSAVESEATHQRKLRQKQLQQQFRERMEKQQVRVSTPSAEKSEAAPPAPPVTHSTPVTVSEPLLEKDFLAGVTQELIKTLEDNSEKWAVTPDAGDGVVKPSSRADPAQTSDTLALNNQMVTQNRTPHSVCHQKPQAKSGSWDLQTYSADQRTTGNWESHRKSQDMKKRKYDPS
AF4-AF9 inh: inhibitors of human MLL-AF4/AF9 interaction; AID 651704; P42568; 350,000 compounds, 0.47% hits; inhibition, % at 10 µM; AlphaScreen, biotin-AF4 peptide binding to FLAG-AF9;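 active = every replicate reaching a set inhibition limit, whatever the replicate mean, cut at about 25% in these data; inconclusive = mean inhibition reaches that limit but some replicates miss it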;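 also: 0% = plate neutral control median and 100% = total signal loss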
FGF22 binding-2: FGF22 (human) binding in thermal shift | 1,000 compounds, 2% hits | shares compounds with FGF22 binding-1 | thermal shift activity, °C (ΔTm) at 38 µM | recombinant FGF22 thermal shift, SYPRO orange fluorescence;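 active = fitted rise in melting shift crosses a set limit at or below the top valid dose tested; inconclusive = flat fit at mid-level activity, or a poor quality fit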
SYPRO no-protein: shows thermal shift signal without protein, FGF22 counter-screen | 1,000 compounds, 2% hits | compound-only SYPRO orange thermal shift counter-screen, no protein | AC50, µM (titrated, usually from 38 µM) | shares compounds with FGF22 binding-1;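 active = rising signal whose fitted curve reaches the 0.54 level within the top valid dose, showing a melting point, actives reach about 13 µM in these data; inactive = the rest, including activity in the opposite direction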; also: value is where the raw curve crosses a fixed level and not half-maximal
Active calls of the source: *; i = inactive; ? = inconclusive; · = no result shown; ! = not confirmed by another sample; [ ] = remark or other dose.

SMILES | ERAP1 inh | FGF22 binding-1 | DENV2 CPE rescue | RAD52 anneal inh | AF4-AF9 inh | FGF22 binding-2 | SYPRO no-protein
CN(Cc1ccccc1)C(=O)c1[nH]cnc1C(=O)NC1CCN(C(=O)OC(C)(C)C)CC1 | -3.8 | 2.5* | -2.3 | -39.7 | 5.3 | 0.144 | i
O=C(CN1CCOCC1)N[C@@H]1CC[C@@H](CCNC(=O)C2CCC2)O[C@@H]1CO | -6.1 | 0.0 | -3.3 | 7.1 | -0.6 | · | ·
O=C(C1CCOCC1)N1C[C@@H]2[C@H](c3ccccc31)[C@@H](CO)N2Cc1ccccc1 | · | 1.5* | · | -12.4 | · | -0.021[42 µM] | i
COc1cc([N+](=O)[O-])ccc1NC(=O)Nc1ccc2c(c1)OCCO2 | -1.0 | 1.7* | -5.5 | 4.9 | 4.7 | 0.073 | i
N#Cc1cccc(-c2ccc([C@H]3[C@H](CO)N4CCCCN(C(=O)Nc5ccc(F)cc5)C[C@@H]34)cc2)c1 | -2.4 | -0.2 | 8.7 | -17.5 | 1.0 | · | ·
O=C(C(=O)N1CCN(C/C=C/c2ccccc2)CC1)c1ccccc1 | · | 14.8* | 4.9 | -9.4 | -5.4 | 0.073 | i
C[C@H](CO)N1C[C@H](C)[C@H](CN(C)C(=O)CC2CC2)Oc2ncc(C#CC3(O)CCCC3)cc2C1=O | -3.8 | 1.4* | -2.5 | 8.1 | -4.0 | -0.086 | i
CC(C)C#Cc1ccc([C@H]2[C@@H](CO)N3C(=O)CN(C(=O)C4CCCCC4)C[C@@H]23)cc1 | 0.4 | 1.9* | ? | 14.2 | -11.9 | 0.239 | i
COc1ccccc1-c1ccc2n(c1=O)C[C@@H]1[C@@H](CO)[C@H](C(=O)NC3CCC3)N(C(=O)NC(C)C)[C@H]21 | 0.4 | 15.1* | ? | -5.1 | -1.4 | 0.026 | i
C[C@H]1CN([C@@H](C)CO)C(=O)c2cc(NS(=O)(=O)c3ccccc3)ccc2O[C@@H]1CN(C)S(=O)(=O)c1ccccc1 | 0.3 | · | -8.4 | -12.1 | 0.2 | · | ·
CC(C)C(c1nnnn1CCc1ccccc1)N1CCSCC1 (stereo not drawn) | -0.1 | 3.1* | 2.1 | -6.7 | -3.1 | 0.032 | i
CCSC1=C(C#N)C(c2cccc(Br)c2)CC(=O)N1 (stereo not drawn) | -13.7 | 0.2 | ? | -12.9 | -33.2 | · | ·
O=c1ccc2nc3ccccc3sc-2c1 | 7.6 | 1.7* | ? | 2.4 | 19.9 | -0.447 | i
O=C(C1CC1)N1CC2(C1)[C@H](c1ccccc1)[C@@H](CO)N2Cc1ccc(Cl)cc1 | 0.0 | 2.9* | 3.7 | 0.6 | 0.7 | 0.161[42 µM] | i
C[C@@H]1CN([C@H](C)CO)S(=O)(=O)c2ccc(-c3ccc(F)cc3)cc2O[C@@H]1CN(C)C(=O)Nc1ccccc1F | -0.9 | 1.8* | · | -19.6 | -0.2 | 0.119 | i
COc1ccccc1NC(=O)N[C@@H]1CC[C@@H](CCn2cc(-c3ccccc3OC)nn2)O[C@@H]1CO | 1.1 | 1.7* | 1.9 | 3.0 | 3.1 | 0.038 | i
O=C(NCC[C@H]1CC[C@H](NC(=O)C2CCCCC2)[C@H](CO)O1)c1ccc(F)cc1 | -3.2 | -0.1 | -9.7 | -23.4 | 0.0 | · | ·
Cc1ccccc1-c1cc(C(=O)NCc2cccs2)nn1CC1CC(c2cccc([N+](=O)[O-])c2)=NO1 (stereo not drawn) | · | -0.1 | -7.4 | -12.9 | 7.0 | · | ·
Cc1ccccc1-c1cc(C(=O)NCc2ccc(OC(F)(F)F)cc2)nn1CC1CC(c2cccc([N+](=O)[O-])c2)=NO1 (stereo not drawn) | 2.2 | 0.1 | -9.8 | -10.8 | 5.2 | · | ·
CCC(=O)N1[C@@H](CO)[C@@H](c2ccc(-c3ccccc3)cc2)[C@@H]1CNC(=O)COC | · | · | -4.1 | · | · | · | ·
O=C(C[C@H]1CC[C@H]2[C@@H](COC[C@@H](O)CN2C(=O)c2cccnc2)O1)NCc1ccccc1 | 0.4 | -0.3 | -0.2 | -21.6 | -2.2 | · | ·
O=C(NCC[C@H]1CC[C@@H](NC(=O)C2CCOCC2)[C@H](CO)O1)Nc1ccc(Cl)cc1 | 1.5 | 1.7* | 14.2 | 16.7 | -2.6 | -0.092[42 µM] | i
N#Cc1ccc(C(C(=O)NCc2ccccc2)n2c(=O)c(-c3cc4ccccc4[nH]3)nc3ccccc32)cc1 (stereo not drawn) | -2.1 | 0.0 | 4.0 | -23.1 | -15.8 | · | ·
Cc1[nH]c2ccccc2c1N=Nc1cc(C(=O)O)cc(C(=O)O)c1 | 12.1 | 1.5* | -4.4 | -8.6 | 1.0 | 0.056 | i
Cc1cccc(N2CCN(C(=S)c3ccc([N+](=O)[O-])cc3)CC2)c1 | 1.0 | -0.2 | -5.6 | -4.9 | 0.3 | · | ·
SMILES | ERAP1 inh | FGF22 binding-1 | DENV2 CPE rescue | RAD52 anneal inh | AF4-AF9 inh | FGF22 binding-2 | SYPRO no-protein
COc1cccc(NC(=O)N(C)C[C@@H]2Oc3cc(-c4ccccc4F)ccc3S(=O)(=O)N([C@@H](C)CO)C[C@@H]2C)c1 | 7.9 | 2.1* | · | 8.6 | 0.0 | -0.219 | i
CN1CCN(C(=O)C[C@H]2CC[C@@H](NS(=O)(=O)c3cccc(F)c3)[C@H](CO)O2)CC1 | 3.5 | 0.1 | -3.7 | -7.7 | -0.6 | · | ·
COCCOC(=O)N1C(=O)[C@@]2(c3ccccc31)[C@H](c1ccccc1OCCO)N1[C@H](c3ccccc3)[C@H](c3ccccc3)OC(=O)[C@H]1[C@@H]2C(=O)N1CCCCCCC1 | -0.2 | -0.1 | 1.1 | -2.6 | -8.3 | · | ·
COc1ccc(NC(=O)CN(c2ccc(C(C)C)cc2)S(=O)(=O)c2c(C)noc2C)cc1OC | · | 12.6* | 7.4 | 1.3 | -4.4 | -0.036 | i
Cc1ccccc1NCC(=O)N/N=C\C=C\c1cccc([N+](=O)[O-])c1 | 2.9 | 1.5* | -3.3 | -19.2 | 6.8 | -0.104 | i
COc1ccc(-c2ccc([C@H]3[C@@H](CO)N4CCCCN(C(=O)c5ccc6c(c5)OCO6)C[C@H]34)cc2)cc1 | -1.2 | 1.3* | -21.1 | 44.5 | 1.9 | 0.02 | i
COc1ccc(OC)c(Nc2ccc(Nc3cc(OC)ccc3OC)nn2)c1 | 0.7 | 1.8* | -6.5 | 10.7 | 19.7 | -0.071 | i
CN(C)CCN1C(=O)C2C3C=CC(C3)C2C1=O (stereo not drawn) | -2.8 | 14.8* | 2.5 | -4.7 | -4.7 | -0.047 | i
Cc1ccc2[nH]c3ccccc3c(=O)c2c1 | -12.4 | 0.1 | 3.0 | -5.0 | -2.6 | · | ·
C[C@@H]1CN([C@@H](C)CO)C(=O)Cc2cc(NC(=O)CCCN(C)C)ccc2O[C@H]1CN(C)C(=O)Nc1ccccc1 | 0.1 | 0.1 | -9.7 | -9.8 | -5.4 | · | ·
COc1cccc(S(=O)(=O)N[C@@H]2C=C[C@@H](CC(=O)NCc3ccc(F)cc3)O[C@@H]2CO)c1 | 3.9 | 0.9 | 18.6 | -2.8 | -0.3 | · | ·
Cc1ccc(C(=O)C[n+]2ccc(Cc3ccccc3)cc2)cc1 | -1.9 | 0.1 | · | -4.7 | 0.4 | · | ·
COc1ccc2c3c(n(C)c2c1)[C@H](CO)N(C(=O)Nc1ccc(F)cc1)CC31CCN(S(=O)(=O)c2cccs2)CC1 | 0.0 | 0.0 | -9.7 | 1.5 | -0.5 | · | ·
COc1cc(NC(=O)c2ccc3c(c2)OCCO3)ccc1NC(=O)c1cccs1 | -13.9 | 2.0* | -3.7 | -2.8 | 1.0 | -0.196 | 10.2µM*

Source: PubChem
